From PubChem BioAssay AID1159580 (chemical genetic matrix, 2015)
Out of some 5,500 compounds screened, about 2,000 (36%) were called active. Another 18% or so got no clear call; they are omitted. Rule as the data show it: active = normalized growth mostly below about 0.91 (no sharp cut-off); inconclusive = no clear call, values can overlap the other calls; inactive = mostly above about 0.92. The list shows a part of the results.

Assay: chemical genetic growth profiling, strain panel (AID 1159580);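 also: tested at 20 µM; growth read once vehicle control cultures reached saturation at 30 °C; 1 = growth at the plate median or of vehicle wells; lower values mean less growth of the strain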
Conditions: growth OD

Measured: normalized growth

Cc1cc(-c2ccccc2)nnc1NCCN1CCOCC1
inactive: S. cerevisiae deletion strains, locus YJR075W, strain HOC1, hits give low values 0.997 | S. cerevisiae deletion strains, locus YKL009W, strain mrt4, hits give low values 1.08 | S. cerevisiae deletion strains, locus YKL068W, hits give low values 0.969 | S. cerevisiae deletion strains, locus YKL085W, strain MDH1 (second series), hits give low values 1 | S. cerevisiae deletion strains, locus YKL085W, strain MDH1, hits give low values 1 | S. cerevisiae deletion strains, locus YKL160W, strain elf1, hits give low values 0.966 | S. cerevisiae deletion strains, locus YKL190W, strain CNB1, hits give low values 1 | S. cerevisiae deletion strains, locus YKR001C, strain vps1, hits give low values 0.98 | S. cerevisiae deletion strains, locus YKR026C, strain gcn3, hits give low values 0.995 | S. cerevisiae deletion strains, locus YKR091W, strain srl3, hits give low values 0.995 | S. cerevisiae deletion strains, locus YLL001W, strain dnm1, hits give low values 0.976 | S. cerevisiae deletion strains, locus YLL026W, hits give low values 0.992 | S. cerevisiae deletion strains, locus YLL041C, strain sdh2, hits give low values 0.988 | S. cerevisiae deletion strains, locus YLR027C, strain aat2, hits give low values 0.989 | S. cerevisiae deletion strains, locus YLR039C, strain RIC1, hits give low values 0.999 | S. cerevisiae deletion strains, locus YLR058C, strain SHM2, hits give low values 1.01 | S. cerevisiae deletion strains, locus YLR102C, strain apc9, hits give low values 0.968 | S. cerevisiae deletion strains, locus YLR113W, strain HOG1, hits give low values 0.964 | S. cerevisiae deletion strains, locus YLR221C, strain rsa3, hits give low values 0.989 | S. cerevisiae deletion strains, locus YLR258W, strain gsy2, hits give low values 0.995 | S. cerevisiae deletion strains, locus YLR262C, strain YPT6 (second series), hits give low values 0.98 | S. cerevisiae deletion strains, locus YLR262C, strain YPT6, hits give low values 1.04 | S. cerevisiae deletion strains, locus YLR268W, strain sec22, hits give low values 0.946 | S. cerevisiae deletion strains, locus YLR320W, strain mms22, hits give low values 0.984 | S. cerevisiae deletion strains, locus YLR330W, strain CHS5, hits give low values 0.999 | S. cerevisiae deletion strains, locus YLR342W, strain FKS1 (second series), hits give low values 1.07 | S. cerevisiae deletion strains, locus YLR342W, strain FKS1, hits give low values 0.983 | S. cerevisiae deletion strains, locus YLR357W, strain rsc2, hits give low values 0.975 | S. cerevisiae deletion strains, locus YLR370C, strain arc18, hits give low values 0.986 | S. cerevisiae deletion strains, locus YLR371W, strain rom2, hits give low values 0.967 | S. cerevisiae deletion strains, locus YLR384C, strain iki3, hits give low values 0.976 | S. cerevisiae deletion strains, locus YLR418C, strain cdc73, hits give low values 0.998 | S. cerevisiae deletion strains, locus YML016C, strain PPZ1, hits give low values 1.02 | S. cerevisiae deletion strains, locus YML032C, strain rad52, hits give low values 0.974 | S. cerevisiae deletion strains, locus YML120C, strain ndi1, hits give low values 0.972 | S. cerevisiae deletion strains, locus YML124C, strain tub3, hits give low values 0.978 | S. cerevisiae deletion strains, locus YMR058W, strain fet3, hits give low values 0.988 | S. cerevisiae deletion strains, locus YMR078C, strain ctf18, hits give low values 0.978 | S. cerevisiae deletion strains, locus YMR125W, strain sto1, hits give low values 0.972 | S. cerevisiae deletion strains, locus YMR129W, hits give low values 0.989 | S. cerevisiae deletion strains, locus YMR205C, strain PFK2, hits give low values 0.965 | S. cerevisiae deletion strains, locus YMR223W, strain ubp8, hits give low values 1.02 | S. cerevisiae deletion strains, locus YMR231W, strain pep5, hits give low values 0.998 | S. cerevisiae deletion strains, locus YMR263W, strain SAP30, hits give low values 0.997 | S. cerevisiae deletion strains, locus YMR307W, strain GAS1, hits give low values 1.04 | S. cerevisiae deletion strains, locus YNL067W, strain RPL9B, hits give low values 0.985 | S. cerevisiae deletion strains, locus YNL071W, strain lat1, hits give low values 0.987 | S. cerevisiae deletion strains, locus YNL128W, strain TEP1, hits give low values 0.995 | S. cerevisiae deletion strains, locus YNL153C, strain GIM3, hits give low values 1.01 | S. cerevisiae deletion strains, locus YNL183C, strain NPR1, hits give low values 0.931 | S. cerevisiae deletion strains, locus YNL209W, strain ssb2, hits give low values 0.991 | S. cerevisiae deletion strains, locus YNL233W, strain BNI4, hits give low values 1.01 | S. cerevisiae deletion strains, locus YNL248C, strain rpa49, hits give low values 0.985 | S. cerevisiae deletion strains, locus YNL250W, strain rad50, hits give low values 0.98 | S. cerevisiae deletion strains, locus YNL271C, strain bni1, hits give low values 0.968 | S. cerevisiae deletion strains, locus YNL298W, strain CLA4, hits give low values 0.977 | S. cerevisiae deletion strains, locus YNL307C, strain MCK1, hits give low values 0.993 | S. cerevisiae deletion strains, locus YNL322C, strain KRE1 (second series), hits give low values 0.981 | S. cerevisiae deletion strains, locus YNL322C, strain KRE1, hits give low values 0.994 | S. cerevisiae deletion strains, locus YNR049C, strain mso1, hits give low values 0.982 | S. cerevisiae deletion strains, locus YNR052C, strain pop2, hits give low values 0.973 | S. cerevisiae deletion strains, locus YOL006C, strain TOP1, hits give low values 0.959 | S. cerevisiae deletion strains, locus YOL012C, strain htz1 0.852 | S. cerevisiae deletion strains, locus YOL147C, strain pex11, hits give low values 0.977 | S. cerevisiae deletion strains, locus YOR001W, strain rrp6, hits give low values 0.986 | S. cerevisiae deletion strains, locus YOR061W, strain CKA2, hits give low values 1.01 | S. cerevisiae deletion strains, locus YOR069W, strain VPS5, hits give low values 1.01 | S. cerevisiae deletion strains, locus YOR070C, strain gyp1, hits give low values 0.993 | S. cerevisiae deletion strains, locus YOR080W, strain dia2, hits give low values 0.987 | S. cerevisiae deletion strains, locus YOR083W, strain WHI5, hits give low values 0.968 | S. cerevisiae deletion strains, locus YOR106W, strain vam3, hits give low values 0.961 | S. cerevisiae deletion strains, locus YOR136W, strain idh2, hits give low values 0.978 | S. cerevisiae deletion strains, locus YOR144C, strain elg1, hits give low values 0.967 | S. cerevisiae deletion strains, locus YOR184W, strain ser1, hits give low values 0.982 | S. cerevisiae deletion strains, locus YOR231W, strain MKK1, hits give low values 0.971 | S. cerevisiae deletion strains, locus YOR265W, strain rbl2, hits give low values 0.995 | S. cerevisiae deletion strains, locus YOR270C, strain vph1, hits give low values 0.965 | S. cerevisiae deletion strains, locus YOR290C, strain snf2, hits give low values 0.991 | S. cerevisiae deletion strains, locus YOR316C, strain cot1, hits give low values 0.953 | S. cerevisiae deletion strains, locus YPL051W, strain arl3, hits give low values 0.985 | S. cerevisiae deletion strains, locus YPL055C, strain LGE1, hits give low values 1 | S. cerevisiae deletion strains, locus YPL078C, strain atp4, hits give low values 0.989 | S. cerevisiae deletion strains, locus YPL106C, strain sse1, hits give low values 0.959 | S. cerevisiae deletion strains, locus YPL240C, strain hsp82, hits give low values 1 | S. cerevisiae deletion strains, locus YPL241C, strain CIN2, hits give low values 1.01 | S. cerevisiae deletion strains, locus YPL256C, strain CLN2, hits give low values 0.945 | S. cerevisiae deletion strains, locus YPR119W, strain clb2, hits give low values 0.98 | S. cerevisiae deletion strains, locus YPR141C, strain kar3, hits give low values 0.971 | S. cerevisiae deletion strains, locus YPR163C, strain tif3, hits give low values 0.982 | S. cerevisiae deletion strains, locus YPR167C, strain met16, hits give low values 0.97 | S. cerevisiae deletion strains, strain wtn01, hits give low values 0.982 | S. cerevisiae strains, strain wild type, hits give low values 1.01
